Screening results from PubChem BioAssay.
The list is not random: actives were taken first. Their share in the collection is about 10%.
FLuc inh = Firefly luciferase inhibition profiling of diverse chemical library using quantitative high-throughput screening | Luciferin 4-monooxygenase (Photinus pyralis), P08659 | purified P. pyralis luciferase, luminescence, biochemical | Potency, µM (titrated, usually from 115 µM), usual class: inhibitors | hit rate 2.5% among 76,000 | AID 1347043, 2019; also: nearly all actives have a fitted effect of over 65% in size
Target sequence (P08659 whole entry, looked up): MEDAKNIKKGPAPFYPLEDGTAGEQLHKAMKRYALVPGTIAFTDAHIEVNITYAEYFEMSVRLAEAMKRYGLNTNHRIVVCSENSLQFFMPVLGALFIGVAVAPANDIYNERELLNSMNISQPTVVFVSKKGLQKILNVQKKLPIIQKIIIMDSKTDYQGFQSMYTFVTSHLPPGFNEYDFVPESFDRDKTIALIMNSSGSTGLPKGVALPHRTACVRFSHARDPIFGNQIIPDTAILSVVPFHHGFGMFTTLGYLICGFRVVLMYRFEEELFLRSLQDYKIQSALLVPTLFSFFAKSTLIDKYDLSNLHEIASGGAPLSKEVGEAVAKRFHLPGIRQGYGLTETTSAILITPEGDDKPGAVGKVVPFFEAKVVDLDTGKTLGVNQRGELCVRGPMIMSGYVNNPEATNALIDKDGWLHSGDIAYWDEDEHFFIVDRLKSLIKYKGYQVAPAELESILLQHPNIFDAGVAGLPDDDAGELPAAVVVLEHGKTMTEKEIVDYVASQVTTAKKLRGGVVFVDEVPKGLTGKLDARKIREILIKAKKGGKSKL
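Luminescence read by CCD imaging after purified firefly luciferase (10nM final) was added to substrate buffer holding 10uM D-luciferin and 10uM ATP, pH 7.5, pre-dosed with compound.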
HEK cytotox = Cytotoxic Profiling in HEK 293 Cell Line of Diverse Libraries Using Quantitative High-Throughput Screening. Potency, µM (doses to about 115 µM), inactives show at the top dose activity change, negative = cytotoxicity, hits mostly inhibitors. HEK 293 viability, ATP luminescence (CellTiter-Glo), 48-72 h. hit rate 6.6% among 94,000; also: nearly all actives have a fitted effect of over 60% in size
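HEK 293 cells at 250 cells/well were exposed to compounds by pintool transfer for 48 or 72 hr at 37 degree Celsius, 5% CO2. Viability was read as ATP-coupled luminescence with CellTiter-Glo after 10 min at room temperature.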
NPR1 antag = Natriuretic polypeptide receptor (hNpr1) antagonism - Primary qHTS | Atrial natriuretic peptide receptor 1 (Homo sapiens), P16066 | Potency, µM (series often up to 46.3 µM), without a hit: at the highest dose activity change, negative = inhibition, most hits filed as inhibitors | hit rate 1.6% among 76,000 | HEK293 hNpr1 GloSensor cGMP, ANP-stimulated luminescence; calls by dose curve; also: nearly all actives have a fitted effect of over 60% in size
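HEK293 cells stably expressing human Npr1 and cGMP GloSensor pGS-40F, loaded 2 h with 2% GloSensor reagent, given compound 30 min at room temperature. Luminescence read before and 20 min after 0.1 nM hNppA.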
NIH3T3 tox = Cytotoxic Profiling in NIH 3T3 Cell Line of Diverse Libraries Using Quantitative High-Throughput Screening | NIH 3T3 viability, CellTiter-Glo ATP luminescence, 48-72 h | Potency, µM (titrated, usually from 96.7 µM), inactives show at the highest dose activity change, negative = cytotoxicity, usual class: inhibitors | hit rate 4.3% among 94,000 | AID 1345082, 2018; also: nearly all actives have a fitted effect of over 55% in size
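Viability of NIH 3T3 cells after 48 or 72 hr compound treatment at 37 °C was assessed by CellTiter-Glo, with luminescence imaged following a 10 min room-temperature step.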
GPT2 inh = Primary qHTS assay for inhibitors of Glutamate pyruvate transaminase 2 (GPT2) | Alanine aminotransferase 2 (Homo sapiens), Q8TD30 | Recombinant GPT2, coupled pyruvate oxidase/HRP Amplex Red fluorescence | Potency, µM (titrated, usually from 57.7 µM), without a hit: at the highest dose activity change, negative = inhibition, most hits filed as inhibitors | hit rate 0.25% among 100,000 | AID 1671188, 2021; also: nearly all actives have a fitted effect of over 60% in size
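Inhibition is scored from Amplex Red fluorescence generated when pyruvate oxidase and HRP act on pyruvate released by GPT2. Reactions contain 10ng/uL enzyme, 250uM a-KG and 2mM L-alanine and run 30 min at room temperature.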
Starred values were filed as active, the others as inactive; i = inactive; ? = inconclusive; nt = no result given; [ ] = remark or other dose. Unless noted, calls follow the shape of the dose curve; as a rule, active = well fitted curve in the direction sought with a large enough effect; inconclusive = small, poorly fitted or top-dose-only effect, or another doubt; inactive = no such curve, though single readings can be large; an effect the other way counts as inactive or inconclusive. % is scaled to controls: 0 for no effect and ±100 for the full control effect; potency is read from the fitted curve at half-maximal effect.

SMILES | FLuc inh | HEK cytotox | NPR1 antag | NIH3T3 tox | GPT2 inh
CC1(c2ccccc2)N(Cc2ccccc2)C(=O)OC12CCN(C(=O)CN1CCOCC1)CC2 (centres undefined) | i | 4% | -5% | 14µM* | 0%
CCCCN1CCN(c2nc(-c3ccccc3)nc3c2CCNC3)CC1=O | i | 79µM* | -1% | ? | -2%
COc1cc(C)ccc1OCC(=O)c1ccc2c(c1)N(CC(=O)N1CCCC1)C(=O)CO2 | i | ? | -9% | -24% | i
O=C(c1ccc(Cl)cc1)N1CC2(CCCN2Cc2cc(F)c(F)c(F)c2)Cc2ccccc21 (centres undefined) | nt | ? | nt | ? | -14%
Cc1cc(C)cc(-c2ccc(CN3CCCC3C(=O)NCc3ccc(F)cc3)cc2)c1 (centres undefined) | nt | ? | nt | ? | 4%
O=C(c1ccccc1F)N1CCC2(C1)C(=O)N(CCc1ccccc1)c1ccccc12 (centres undefined) | i | 40µM* | 19% | ? | -8%
COC(=O)N[C@H]1[C@H](OC(=O)c2ccccc2)[C@@H]2O[C@H]1c1ccccc12 | nt | ? | nt | ? | i
COC[C@@H]1CCCN1Cc1cn(-c2ccccc2)nc1-c1ccc(OC)cc1F | ? | ? | 9% | ? | i
COc1ccc(-c2ccc3c(n2)CN(Cc2ccccc2F)C(=O)CO3)cc1OC | i | 50µM* | -16%[70.6 µM] | 25µM* | 2%[88.5 µM]
COc1ccc(CN2CCC(O)(c3csc(CN4CCN(C)CC4)n3)CC2)cc1 | i | 100µM* | 1%[70.6 µM] | 89µM* | -12%[88.5 µM]
COc1ccc(-c2ccc3c(n2)CN(Cc2ccc(F)cc2)C(=O)CO3)cc1 | i | ? | ? | ? | -1%[88.5 µM]
Cc1cc(C)cc(-c2ccc(CN3CCCC3C(=O)NCCc3ccccc3)cc2)c1 (centres undefined) | nt | 40µM* | nt | 32µM* | -2%
O=C(c1ccccc1Cl)N1CCCC(C(=O)N2CCC(N3CCOC3=O)CC2)C1 (centres undefined) | nt | 0% | nt | -18% | i
CNC(=O)c1cc(-c2cnn(C)c2)cc2c1OCCN2Cc1cccnc1 | i | i | 2%[70.6 µM] | 40µM* | i
COc1ncccc1-c1cnc2[nH]cc(CC(=O)Nc3ccncc3)c2c1 | i | 63µM* | ? | 32µM* | i
O=C(NCc1ccccc1)c1ccc2nnc(-c3cccc(C(F)(F)F)c3)n2c1 | nt | 35µM* | nt | ? | i
COc1cccc(-c2cc(C3CCN(C(=O)c4ccc(Cl)cc4)CC3)[nH]n2)c1 | i | 45µM* | ? | ? | i
Cc1ccc(C(=O)NCCn2cccc2-c2nc(-c3ccc4c(c3)OCO4)no2)cc1C | 11µM* | ? | -23% | ? | 3%
CN(CC(=O)N1CCC(CCOc2ccccc2F)C1)S(=O)(=O)c1cccs1 (centres undefined) | i | 50µM* | -16% | ? | -7%
COc1ccc(OCc2nnc(C(=O)N3CCC[C@@H]3c3nc4ccccc4[nH]3)n2-c2ccccc2)cc1 | i | -11% | 4% | 11µM* | -5%
Oc1ccccc1CN1CCNc2cnc(Oc3ccccc3)cc2C1 | i | 79µM* | ? | ? | i
O=[S+]([O-])(c1cccs1)N1CCCC2(CC(Cc3ccccc3)=NO2)C1 (centres undefined) | i | ? | 0% | -28% | i
CN(Cc1ccc(F)cc1)c1ccc2ncc(Nc3ccc4c(c3)OCO4)n2n1 | i | 63µM* | ? | 28µM* | -15%[88.5 µM]
CCC1Oc2ccc(NC(=O)c3ccc4c(c3)OCO4)cc2CN(Cc2ccc(F)cc2)C1=O (centres undefined) | ? | 14µM* | -13% | ? | i
Cc1csc(NC(=O)c2nc3c(o2)CCN(CCCc2ccccc2)CC3)n1 | i | ? | -7%[70.6 µM] | ? | -13%[88.5 µM]
SMILES | FLuc inh | HEK cytotox | NPR1 antag | NIH3T3 tox | GPT2 inh
COc1ccc(CCNC(=O)c2nc3sccn3c2-c2ccc(C)cc2)cc1 | nt | ? | nt | 22µM* | 2%[88.5 µM]
CN1C(=O)COC[C@@H]1[C@H](O)c1ccc(NC(=O)c2ccccc2)cc1 | i | 0%[172 µM] | 5%[70.6 µM] | -16%[174 µM] | -6%[88.5 µM]
COc1ccccc1-c1cccc(CN2CCCC(C(=O)NCc3ccc(F)cc3)C2)c1 (centres undefined) | nt | 32µM* | nt | 32µM* | i
Cc1ccc(CN2C[C@H](O)C[C@H]2c2nc(-c3ccc(F)cc3)no2)cc1 | i | ? | 2%[70.6 µM] | ? | -25%[88.5 µM]
COc1ccc(-c2ccccc2C(=O)NCC(F)F)nn1 | nt | 0%[172 µM] | nt | -9%[138 µM] | nt
CC(=O)NC1(C)CCN(Cc2ccc(-c3ccc(Oc4ccccc4)cc3)cc2)C1 (centres undefined) | 22µM* | ? | 18µM* | 13µM* | -12%[88.5 µM]
Cc1nc(N2CCCCC2)n(CC(=O)Nc2cccc(Cl)c2)c(=O)c1C | i | ? | -7% | ? | -26%
COc1ccc(F)cc1-c1cccc(C(=O)O)c1 | nt | -4%[172 µM] | nt | -10%[138 µM] | ?
C=CCN(CC=C)C(=O)C1CCCN(C2CCN(C3Cc4ccccc4C3)CC2)C1 (centres undefined) | i | -26% | 2% | -20% | 2%
O=C(c1ccsc1)N1CCC(N2CC(OCC3CC3)C23CCOCC3)CC1 (centres undefined) | nt | -24% | nt | -23% | -9%
Cc1cccc(C)c1CN1CCCC12Cc1ccccc1CNC2=O (centres undefined) | nt | -16% | nt | -17% | 3%
O=C1CCCCCN1C1CCN(Cc2cccc3ccccc23)CC1 | i | 79µM* | 2%[70.6 µM] | 79µM* | -3%[88.5 µM]
COc1ccc(C(=O)Nc2ccc([C@H]3OCC(=O)N(C(C)C)[C@@H]3CO)cc2)cc1 | 25µM* | ? | -8%[70.6 µM] | ? | 1%[88.5 µM]
O=C1c2cnc(-c3ccc(F)cc3)nc2OCCN1Cc1ccc(F)cc1F | i | ? | -11%[70.6 µM] | ? | i
CN1CCC(N2CCC(O)(c3csc(CN4CCc5ccccc5C4)n3)CC2)CC1 | i | 40µM* | 4%[70.6 µM] | 56µM* | 0%[88.5 µM]
O=C(c1ccc(F)cc1)N1CCC(C(=O)N2CCC(N3Cc4ccccc4C3=O)CC2)CC1 | nt | -15% | nt | ? | 2%
